Values joined by “and” are separate entries in the source; they are usually repeats but may differ in a detail not shown here. Equal values may be shown once. Out of some 5,500 compounds screened, about 2,000 (36%) were called active. Roughly 18% stayed inconclusive and do not appear here. No stated cut-off is given here; in the data, active means normalized growth mostly below about 0.91 (no sharp cut-off); inconclusive means no clear call, values can overlap the other calls; inactive means mostly above about 0.92. The list shows a part of the results.
Assay: chemical genetic growth profiling, strain panel (AID 1159580);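 further: tested at 20 µM; growth read once vehicle control cultures reached saturation at 30 °C; 1 = growth at the plate median or of vehicle wells; lower values mean less growth of the strain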
Settings: S. cerevisiae deletion strains, growth OD

Measured: normalized growth

CCCCCC(=O)O[C@]1(C(C)=O)CCC2C3CCC4=CC(=O)CC[C@]4(C)C3CC[C@@]21C (some centres undefined)
inactive: locus YAL013W, strain DEP1, hits give low values 1.02 | locus YAL021C, strain ccr4, hits give low values 1 | locus YAL026C, strain drs2, hits give low values 1.03 | locus YAL030W, strain snc1, hits give low values 1 | locus YBL061C, strain skt5, hits give low values 1 | locus YBR009C, strain hhf1, hits give low values 1.01 | locus YBR021W, strain FUR4, hits give low values 0.948 | locus YBR023C, strain chs3, hits give low values 0.985 | locus YBR171W, strain sec66, hits give low values 0.993 | locus YBR229C, strain ROT2, hits give low values 1.01 | locus YBR231C, strain swc5, hits give low values 0.991 | locus YBR279W, strain paf1, hits give low values 1 | locus YCL011C, strain gbp2, hits give low values 1.01 | locus YCL016C, strain dcc1, hits give low values 1 | locus YCL029C, strain bik1, hits give low values 1.01 | locus YCL061C, strain MRC1, hits give low values 0.971 | locus YCL069W, strain vba3, hits give low values 1.01 | locus YCR088W, strain abp1, hits give low values 0.995 | locus YDL005C, strain med2, hits give low values 0.996 | locus YDL035C, strain GPR1, hits give low values 1.02 | locus YDL040C, strain nat1, hits give low values 1.01 | locus YDL074C, strain BRE1, hits give low values 1.01 | locus YDL101C, strain DUN1, hits give low values 1.01 | locus YDL134C, strain PPH21, hits give low values 1.01 | locus YDL185W, strain tfp1, hits give low values 1.02 | locus YDL192W, strain arf1, hits give low values 1.01 | locus YDR001C, strain nth1, hits give low values 1.01 | locus YDR069C, strain doa4, hits give low values 0.995 | locus YDR101C, strain arx1, hits give low values 1.01 | locus YDR137W, strain rgp1, hits give low values 1.01 | locus YDR150W, strain NUM1, hits give low values 1.02 | locus YDR159W, strain sac3, hits give low values 0.976 | locus YDR162C, strain NBP2, hits give low values 0.996 | locus YDR195W, strain ref2 1.02 | locus YDR297W, strain sur2, hits give low values 1 | locus YDR318W, strain mcm21, hits give low values 1 | locus YDR334W, strain swr1, hits give low values 0.999 | locus YDR335W, strain msn5, hits give low values 1.01 | locus YDR388W, hits give low values 1.01 | locus YDR392W, strain spt3, hits give low values 0.91 | locus YDR502C, strain sam2, hits give low values 1.01 | locus YEL003W, strain gim4, hits give low values 1.02 | locus YEL037C, strain rad23, hits give low values 1 | locus YEL061C, strain CIN8 (second series), hits give low values 1 | locus YEL061C, strain CIN8, hits give low values 1 | locus YER015W, strain faa2, hits give low values 0.997 | locus YER016W, strain bim1, hits give low values 0.988 | locus YER110C, hits give low values 1.02 | locus YER111C, strain swi4, hits give low values 0.991 | locus YER155C, strain BEM2 (second series), hits give low values 1.01 | locus YER155C, strain BEM2, hits give low values 1.01 | locus YER167W, strain BCK2, hits give low values 1.01 | locus YFR010W, strain ubp6, hits give low values 1.02 | locus YGL078C, strain dbp3, hits give low values 1.01 | locus YGL086W, strain mad1, hits give low values 1.01 | locus YGL167C, strain pmr1, hits give low values 0.989 | locus YGL173C, strain kem1, hits give low values 1.01 | locus YGL227W, strain vid30, hits give low values 1 | locus YGL240W, strain doc1, hits give low values 0.976 | locus YGL248W, strain PDE1, hits give low values 1.01 | locus YGL253W, strain hxk2, hits give low values 1.01 | locus YGR135W, strain pre9, hits give low values 1.01 | locus YGR252W, strain gcn5, hits give low values 0.974 | locus YHR013C, strain ard1, hits give low values 1.01 | locus YHR027C, strain rpn1, hits give low values 0.999 | locus YHR030C, strain SLT2, hits give low values 1.03 and 0.978 | locus YHR079C, strain IRE1 (second series), hits give low values 1.01 | locus YHR079C, strain IRE1, hits give low values 0.976 | locus YHR094C, strain hxt1, hits give low values 1 | locus YHR129C, strain ARP1, hits give low values 1.01 | locus YHR142W, strain chs7, hits give low values 1.02 | locus YHR200W, strain rpn10, hits give low values 1.01 | locus YIL066C, strain RNR3, hits give low values 1.02 | locus YIL073C, strain SPO22, hits give low values 1.04 | locus YIL125W, strain kgd1, hits give low values 1.01 | locus YIR030C, strain dcg1, hits give low values 1.01 | locus YJL092W, strain hpr5, hits give low values 1.01 | locus YJL095W, strain BCK1 (second series), hits give low values 1 | locus YJL095W, strain BCK1, hits give low values 1.02 and 0.987 | locus YJL115W, strain asf1, hits give low values 1 | locus YJL129C, strain trk1, hits give low values 0.946 | locus YJL134W, strain LCB3, hits give low values 0.98 | locus YJL154C, strain vps35, hits give low values 1.02 | locus YJL164C, strain tpk1, hits give low values 1.01 | locus YJL166W, strain qcr8, hits give low values 1 | locus YJL168C, strain set2, hits give low values 1.01 | locus YJL187C, strain SWE1 (second series), hits give low values 1.01 | locus YJL187C, strain SWE1, hits give low values 0.997 | locus YJR043C, strain POL32, hits give low values 1.01

— PubChem BioAssay AID1159580 (chemical genetic matrix, 2015)
